Test results published in PubChem BioAssay AID1159580 (chemical genetic matrix, 2015).
Several values for one entry are separate records, joined by “and”; a condition that tells them apart may be missing. Equal entries are not always repeated. Hit rate of the full screen: of about 5,500 compounds, about 2,000 (36%) were called active. Not shown: some 18% with an inconclusive outcome. Cut-off read from the data, not from the text of the source: active = normalized growth mostly below about 0.91 (no sharp cut-off); inconclusive = no clear call, values can overlap the other calls; inactive = mostly above about 0.92. This is one part of the list.

Assay: chemical genetic growth profiling, strain panel (AID 1159580);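 note: tested at 20 µM; growth read once vehicle control cultures reached saturation at 30 °C; 1 = growth at the plate median or of vehicle wells; lower values mean less growth of the strain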
Conditions: S. cerevisiae deletion strains, growth OD

Measured: normalized growth

CC(C)CCCC(C)C1CCC2C3CC(=O)[C@H]4C[C@@H](O)CC[C@]4(C)C3CC[C@]12C (stereo partly drawn)
inactive: locus YAL021C, strain ccr4, hits give low values 0.997 | locus YAL026C, strain drs2, hits give low values 0.98 | locus YAL030W, strain snc1, hits give low values 1.01 | locus YBL061C, strain skt5, hits give low values 1 | locus YBR009C, strain hhf1, hits give low values 1 | locus YBR021W, strain FUR4, hits give low values 1.06 | locus YBR023C, strain chs3, hits give low values 1 | locus YBR171W, strain sec66, hits give low values 1 | locus YBR229C, strain ROT2, hits give low values 1.02 | locus YBR231C, strain swc5, hits give low values 0.975 | locus YBR279W, strain paf1, hits give low values 1.01 | locus YCL011C, strain gbp2, hits give low values 1.02 | locus YCL016C, strain dcc1, hits give low values 1.01 | locus YCL029C, strain bik1, hits give low values 1.01 | locus YCL061C, strain MRC1, hits give low values 1.01 | locus YCL069W, strain vba3, hits give low values 1.03 | locus YCR088W, strain abp1, hits give low values 1 | locus YDL005C, strain med2, hits give low values 1.01 | locus YDL035C, strain GPR1, hits give low values 1.01 | locus YDL040C, strain nat1, hits give low values 1.01 | locus YDL074C, strain BRE1, hits give low values 1.05 | locus YDL101C, strain DUN1, hits give low values 1.02 | locus YDL185W, strain tfp1, hits give low values 1.07 | locus YDL192W, strain arf1, hits give low values 1.02 | locus YDR001C, strain nth1, hits give low values 1.02 | locus YDR069C, strain doa4, hits give low values 1 | locus YDR101C, strain arx1, hits give low values 1.01 | locus YDR137W, strain rgp1, hits give low values 0.908 | locus YDR150W, strain NUM1, hits give low values 1 | locus YDR159W, strain sac3, hits give low values 0.963 | locus YDR162C, strain NBP2, hits give low values 1.04 | locus YDR195W, strain ref2 1.01 | locus YDR297W, strain sur2, hits give low values 1 | locus YDR318W, strain mcm21, hits give low values 1.01 | locus YDR334W, strain swr1, hits give low values 1.02 | locus YDR335W, strain msn5, hits give low values 1.02 | locus YDR388W, hits give low values 1.01 | locus YDR392W, strain spt3, hits give low values 0.942 | locus YDR502C, strain sam2, hits give low values 1.01 | locus YEL003W, strain gim4, hits give low values 1.01 | locus YEL037C, strain rad23, hits give low values 1 | locus YEL061C, strain CIN8 (second series), hits give low values 1.01 | locus YEL061C, strain CIN8, hits give low values 1 | locus YER015W, strain faa2, hits give low values 1 | locus YER016W, strain bim1, hits give low values 1.01 | locus YER110C, hits give low values 1 | locus YER111C, strain swi4, hits give low values 1 | locus YER155C, strain BEM2 (second series), hits give low values 1.07 | locus YER155C, strain BEM2, hits give low values 0.997 | locus YER167W, strain BCK2, hits give low values 1.03 | locus YFR010W, strain ubp6, hits give low values 1.02 | locus YGL078C, strain dbp3, hits give low values 1.01 | locus YGL086W, strain mad1, hits give low values 1.03 | locus YGL167C, strain pmr1, hits give low values 0.998 | locus YGL173C, strain kem1, hits give low values 1 | locus YGL227W, strain vid30, hits give low values 1.01 | locus YGL240W, strain doc1, hits give low values 0.904 | locus YGL248W, strain PDE1, hits give low values 1.01 | locus YGL253W, strain hxk2, hits give low values 1.02 | locus YGR135W, strain pre9, hits give low values 1 | locus YGR252W, strain gcn5, hits give low values 1.06 | locus YHR013C, strain ard1, hits give low values 1.01 | locus YHR027C, strain rpn1, hits give low values 1.01 | locus YHR030C, strain SLT2, hits give low values 1.02 and 1.05 | locus YHR079C, strain IRE1 (second series), hits give low values 0.99 | locus YHR079C, strain IRE1, hits give low values 1.04 | locus YHR094C, strain hxt1, hits give low values 1.01 | locus YHR129C, strain ARP1, hits give low values 1.02 | locus YHR142W, strain chs7, hits give low values 1.04 | locus YHR200W, strain rpn10, hits give low values 1.03 | locus YIL066C, strain RNR3, hits give low values 1.04 | locus YIL073C, strain SPO22, hits give low values 1.05 | locus YIL125W, strain kgd1, hits give low values 0.998 | locus YIR030C, strain dcg1, hits give low values 1.01 | locus YJL092W, strain hpr5, hits give low values 1.02 | locus YJL095W, strain BCK1 (second series), hits give low values 1.01 | locus YJL095W, strain BCK1, hits give low values 1.03 | locus YJL115W, strain asf1, hits give low values 0.991 | locus YJL129C, strain trk1, hits give low values 1.04 | locus YJL134W, strain LCB3, hits give low values 1.01 | locus YJL154C, strain vps35, hits give low values 1.02 | locus YJL164C, strain tpk1, hits give low values 1.01 | locus YJL166W, strain qcr8, hits give low values 1.06 | locus YJL168C, strain set2, hits give low values 1 | locus YJL187C, strain SWE1 (second series), hits give low values 1.01 | locus YJL187C, strain SWE1, hits give low values 1.02 | locus YJR043C, strain POL32, hits give low values 1.05 | locus YJR066W, strain TOR1, hits give low values 0.998 | locus YKL009W, strain mrt4, hits give low values 1.01 | locus YKL068W, hits give low values 1.02 | locus YKL085W, strain MDH1 (second series), hits give low values 1.01 | locus YKL085W, strain MDH1, hits give low values 1.01 | locus YKL160W, strain elf1, hits give low values 1.02 | locus YKL190W, strain CNB1, hits give low values 1.02 | locus YKR001C, strain vps1, hits give low values 1.02 | locus YKR026C, strain gcn3, hits give low values 1 | locus YKR091W, strain srl3, hits give low values 1.01 | locus YLL001W, strain dnm1, hits give low values 0.982 | locus YLL026W, hits give low values 0.999 | locus YLL041C, strain sdh2, hits give low values 1.01 | locus YLR027C, strain aat2, hits give low values 0.99 | locus YLR039C, strain RIC1, hits give low values 0.767 | locus YLR058C, strain SHM2, hits give low values 1.01 | locus YLR102C, strain apc9, hits give low values 1.01 | locus YLR113W, strain HOG1, hits give low values 0.986 | locus YLR221C, strain rsa3, hits give low values 0.991 | locus YLR258W, strain gsy2, hits give low values 0.994 | locus YLR262C, strain YPT6, hits give low values 0.831 | locus YLR268W, strain sec22, hits give low values 1.03 | locus YLR320W, strain mms22, hits give low values 1.02 | locus YLR330W, strain CHS5, hits give low values 1.01 | locus YLR342W, strain FKS1 (second series), hits give low values 1.02 | locus YLR342W, strain FKS1, hits give low values 1.01 | locus YLR357W, strain rsc2, hits give low values 1.04 | locus YLR370C, strain arc18, hits give low values 1.02 | locus YLR371W, strain rom2, hits give low values 1 | locus YLR384C, strain iki3, hits give low values 0.99 | locus YLR418C, strain cdc73, hits give low values 1.08 | locus YML016C, strain PPZ1, hits give low values 0.995 | locus YML032C, strain rad52, hits give low values 1 | locus YML120C, strain ndi1, hits give low values 1.02 | locus YML124C, strain tub3, hits give low values 1 | locus YMR058W, strain fet3, hits give low values 1.01 | locus YMR078C, strain ctf18, hits give low values 1.04 | locus YMR125W, strain sto1, hits give low values 1.02 | locus YMR129W, hits give low values 1 | locus YMR205C, strain PFK2, hits give low values 1.02 | locus YMR223W, strain ubp8, hits give low values 1.01 | locus YMR231W, strain pep5, hits give low values 1.02 | locus YMR307W, strain GAS1, hits give low values 1.12 | locus YNL067W, strain RPL9B, hits give low values 1.03 | locus YNL071W, strain lat1, hits give low values 1.02 | locus YNL183C, strain NPR1, hits give low values 1 | locus YNL209W, strain ssb2, hits give low values 1.01 | locus YNL233W, strain BNI4, hits give low values 1.04 | locus YNL248C, strain rpa49, hits give low values 1 | locus YNL250W, strain rad50, hits give low values 1 | locus YNL271C, strain bni1, hits give low values 1 | locus YNL298W, strain CLA4, hits give low values 1.01 | locus YNL307C, strain MCK1, hits give low values 1.04 | locus YNL322C, strain KRE1 (second series), hits give low values 1.01 | locus YNR049C, strain mso1, hits give low values 1 | locus YNR052C, strain pop2, hits give low values 0.997 | locus YOL006C, strain TOP1, hits give low values 1.14 | locus YOL012C, strain htz1 1.15 | locus YOL147C, strain pex11, hits give low values 1.01 | locus YOR001W, strain rrp6, hits give low values 0.969 | locus YOR061W, strain CKA2, hits give low values 1.02 | locus YOR069W, strain VPS5, hits give low values 1 | locus YOR070C, strain gyp1, hits give low values 0.989 | locus YOR080W, strain dia2, hits give low values 0.998 | locus YOR083W, strain WHI5, hits give low values 1.02 | locus YOR106W, strain vam3, hits give low values 1.02 | locus YOR136W, strain idh2, hits give low values 1 | locus YOR144C, strain elg1, hits give low values 1 | locus YOR184W, strain ser1, hits give low values 1.04 | locus YOR231W, strain MKK1, hits give low values 1.02 | locus YOR265W, strain rbl2, hits give low values 1 | locus YOR270C, strain vph1, hits give low values 1.04 | locus YOR290C, strain snf2, hits give low values 1.03 | locus YOR316C, strain cot1, hits give low values 1 | locus YPL051W, strain arl3, hits give low values 0.985 | locus YPL055C, strain LGE1, hits give low values 1.07 | locus YPL078C, strain atp4, hits give low values 1.02 | locus YPL106C, strain sse1, hits give low values 1.02 | locus YPL240C, strain hsp82, hits give low values 1.01 | locus YPL256C, strain CLN2, hits give low values 1.04 | locus YPR119W, strain clb2, hits give low values 1 | locus YPR141C, strain kar3, hits give low values 1.01 | locus YPR163C, strain tif3, hits give low values 1.01 | locus YPR167C, strain met16, hits give low values 0.995 | strain wtn01, hits give low values 1.03
active: locus YLR262C, strain YPT6 (second series), hits give low values 0.76
